The results in this text go back to PubChem BioAssay (NCI).

About 83,000 compounds went through this panel and 20% of them were active in at least one assay; those are over-represented in the sample as a whole.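 Growth was measured after 48 h exposure to one concentration of compound in 96-well plates. Values under 10 count as active.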 Activity calls are given as the source filed them.

One experiment deals with U251 CNS. Put plainly: NCI-60 one-dose screen, 48 h (100 = growth as untreated, 0 = no growth, -100 = all killed). The conditions noted are these: 10 µM.
On to `COc1cc2c3c(n(CCCNC(C)C)c(=O)c2cc1OC)-c1nc2c(cc1C3=O)OCO2`, for which the growth is -76.3% (active).

Take `COc1ccc2cc([C@H](C)C(=O)NCc3ccccc3)ccc2c1`: the growth is 25% (inactive).

On to `O=C(Cn1nc(-c2ccccc2)ccc1=O)NNC(=S)NC1CCCCC1`, for which the growth is 102% (inactive).

As for `CN1CCCN(Cc2ccc(C(=O)Nc3cccc(Nc4ccc5cc(O)ccc5n4)c3)cc2C(F)(F)F)CC1`, the growth is 33.7% (inactive).

With `O=C1Nc2cc(Cl)ccc2/C1=C/c1cccc(OCc2ccccc2)c1`, the growth is -64.6% (active).

Regarding `C/C(=C\CC/C=C(\C)CC/C=C(\C)CC[C@@H](O)C(C)(C)O)CC/C=C(\C)CC[C@@H](O)C(C)(C)O`, the growth was 33.2% (inactive).

Take `O=C(c1ccc([N+](=O)[O-])c([N+](=O)[O-])c1O)n1[nH]c(=O)c2ccccc2c1=O`: the growth is 61.1% (inactive).

For the compound `O=C(O)CCCCCCCCCCN1C(=O)/C(=C/c2cnc(-c3ccc(Cl)cc3)s2)SC1=S`, the growth was -13% (active).

As for `O=C1Nc2ccc(F)cc2/C1=C/c1cccc(OCc2ccccc2)c1`, the growth was 6.3% (active).

Regarding `COc1ccc(-c2nc(S(=O)(=O)c3ccccc3)c(S(C)(=O)=O)o2)cc1`, the growth was 12% (inactive).

In the case of `COc1ccc(C(=O)NC(=S)N2CCN(c3ncnc4c3cnn4-c3ccccc3)CC2)cc1`, the growth is 55.1% (inactive).

Turning to `C=CC(=O)Nc1nc(-c2cccc(NS(=O)(=O)c3cccc4c(N(C)C)cccc34)c2)cs1`, the growth is -59% (active).

Turning to `Cc1cc(=O)oc2cc(OCCCCOc3ccc(/C=C/C(=O)Nc4cccc(Cl)c4)cc3)ccc12`, the growth is 56.8% (inactive).

In the case of `COc1ccccc1C(=O)NNC(=O)CSc1nc2c(c(=O)[nH]1)CCCC2`, the growth was 104% (inactive).

`NC1=NC(c2ccccc2Cl)N=C(Nc2nn[nH]n2)N1` (centres undefined): the growth was 97.5% (inactive).

With `COc1ccc2nc(Cl)c(-c3cc(-c4ccccc4)nc(=O)[nH]3)cc2c1`, the growth was 12.6% (inactive).

In the case of `O=c1[nH]n(C(=S)N/N=C/c2ccc(F)cc2)c(=O)c2ccccc12`, the growth is 25.6% (inactive).

`O=C(CS(=O)(=O)c1oc(-c2ccc(Cl)cc2)nc1S(=O)(=O)c1ccccc1)N1CCCC1`: the growth was 37.5% (inactive).

As to `O=C1Nc2cc(Cl)ccc2/C1=C/c1cccc(OCc2ccc(Br)cc2F)c1`, the growth is -1.12% (active).

Turning to `Cc1nc2c(cnn2-c2ccccc2)c(=O)n1-c1ccc(NC(=O)c2ccc(F)cc2)cc1`, the growth was 81.1% (inactive).

For the compound `S=c1nc(-c2ccccc2)cc(-c2cc3ccccc3nc2Cl)[nH]1`, the growth is 83.2% (inactive).

Take `Cc1ccc(C(=O)Nc2ccc(-n3c(C)nc4c(cnn4-c4ccccc4)c3=O)cc2)cc1`: the growth is 90% (inactive).

With `Cc1cc(C)nc(NS(=O)(=O)c2ccc(N/C(N)=N/c3nccc(-c4cccs4)n3)cc2)n1`, the growth was 102% (inactive).

Regarding `COc1ccc(CN2[C@H](C(=O)NCc3ccc(C(=O)NO)cc3)Cc3c([nH]c4ccccc34)[C@H]2C2CC2)cc1`, the growth is 47.9% (inactive).

As for `O=C1Nc2ccc(Cl)cc2/C1=C/c1cccc(OCc2ccccc2)c1`, the growth was 3.61% (active).

Regarding `O=C(Cn1cc(CSc2nnc3oc4ccccc4n23)nn1)Nc1ccc(Br)cc1`, the growth is 54.3% (inactive).

Turning to `CCN1CCN(c2ccc(NC(=O)Nc3ccc(-c4cc(C(=O)NC)c5ncccc5n4)cc3)cc2C(F)(F)F)CC1`, the growth is -96.3% (active).

As for `COc1ccc(-c2nc(S(=O)(=O)c3ccc(C)cc3)c(S(=O)(=O)CC(=O)N(C)Cc3ccccc3)o2)cc1`, the growth is 23.6% (inactive).

With `COC[C@@H](CC(C)C)N=C1NC(=O)/C(=C/c2ccc3ncsc3c2)N1`, the growth is 15.8% (inactive).

Consider `CC(C)Sc1nc(NC2CC2)c(C#N)c(-c2ccccc2)n1`, for which the growth is 50.6% (inactive).

For `CCOC(=O)N/C(=C1/OCCN1C)[P+](c1ccccc1)(c1ccccc1)c1ccccc1`, the growth was 66.3% (inactive).

`CS(=O)(=O)Nc1ccc(-c2ccc3c(c2)ncn3-c2ccc(NC(=O)Nc3ccc(Cl)c(C(F)(F)F)c3)cc2)cc1`: the growth is -87.4% (active).

Take `CN1CCc2c(sc3ncnc(N/N=C/c4cn(-c5ccccc5)nc4-c4ccc(Cl)cc4)c23)C1`: the growth was 18.2% (inactive).

As for `CC1(c2ccccc2)NC(=O)N(CC(=O)Nc2ccc(C(=O)/C=C/c3ccc(Br)cc3)cc2)C1=O` (centres undefined), the growth is 15.1% (inactive).

Take `O=C(CN1CCN(c2ncnc3c2cnn3-c2ccccc2)CC1)Nc1nncs1`: the growth is -72.5% (active).

As to `COc1ccc(C=CC(=O)c2ccc(-n3c(C)nc4c(cnn4-c4ccccc4)c3=O)cc2)cc1`, the growth was 74.1% (inactive).

With `O=C(c1ccc(-n2c(=O)[nH]c3ccccc3c2=O)cc1)N1CCOCC1`, the growth was 105% (inactive).

A further experiment relates to PC-3 prostate. The experiment is described as above. To be noted: 10 µM.
For the compound `COc1cc2c3c(n(CCCNC(C)C)c(=O)c2cc1OC)-c1nc2c(cc1C3=O)OCO2`, the growth was -66.1% (active).

`COc1ccc2cc([C@H](C)C(=O)NCc3ccccc3)ccc2c1`: the growth is 49.5% (inactive).

On to `O=C(Cn1nc(-c2ccccc2)ccc1=O)NNC(=S)NC1CCCCC1`, for which the growth was 96.4% (inactive).

For the compound `CN1CCCN(Cc2ccc(C(=O)Nc3cccc(Nc4ccc5cc(O)ccc5n4)c3)cc2C(F)(F)F)CC1`, the growth was 51.3% (inactive).

Regarding `O=C1Nc2cc(Cl)ccc2/C1=C/c1cccc(OCc2ccccc2)c1`, the growth was 6.84% (active).

Consider `C/C(=C\CC/C=C(\C)CC/C=C(\C)CC[C@@H](O)C(C)(C)O)CC/C=C(\C)CC[C@@H](O)C(C)(C)O`, for which the growth is 7.84% (active).

Take `O=C(c1ccc([N+](=O)[O-])c([N+](=O)[O-])c1O)n1[nH]c(=O)c2ccccc2c1=O`: the growth is 74.1% (inactive).

Regarding `O=C(O)CCCCCCCCCCN1C(=O)/C(=C/c2cnc(-c3ccc(Cl)cc3)s2)SC1=S`, the growth was 25.4% (inactive).

`O=C1Nc2ccc(F)cc2/C1=C/c1cccc(OCc2ccccc2)c1`: the growth is 20.4% (inactive).

For the compound `COc1ccc(-c2nc(S(=O)(=O)c3ccccc3)c(S(C)(=O)=O)o2)cc1`, the growth was 78.2% (inactive).

On to `COc1ccc(C(=O)NC(=S)N2CCN(c3ncnc4c3cnn4-c3ccccc3)CC2)cc1`, for which the growth was 59% (inactive).

With `C=CC(=O)Nc1nc(-c2cccc(NS(=O)(=O)c3cccc4c(N(C)C)cccc34)c2)cs1`, the growth is -26% (active).

For the compound `Cc1cc(=O)oc2cc(OCCCCOc3ccc(/C=C/C(=O)Nc4cccc(Cl)c4)cc3)ccc12`, the growth was 91.2% (inactive).

With `COc1ccccc1C(=O)NNC(=O)CSc1nc2c(c(=O)[nH]1)CCCC2`, the growth was 83.4% (inactive).

As to `NC1=NC(c2ccccc2Cl)N=C(Nc2nn[nH]n2)N1` (centres undefined), the growth was 103% (inactive).

As to `COc1ccc2nc(Cl)c(-c3cc(-c4ccccc4)nc(=O)[nH]3)cc2c1`, the growth was 48.8% (inactive).

Take `O=c1[nH]n(C(=S)N/N=C/c2ccc(F)cc2)c(=O)c2ccccc12`: the growth is 58.1% (inactive).

Consider `O=C(CS(=O)(=O)c1oc(-c2ccc(Cl)cc2)nc1S(=O)(=O)c1ccccc1)N1CCCC1`, for which the growth is 78.8% (inactive).

Take `O=C1Nc2cc(Cl)ccc2/C1=C/c1cccc(OCc2ccc(Br)cc2F)c1`: the growth is 19.3% (inactive).

For the compound `Cc1nc2c(cnn2-c2ccccc2)c(=O)n1-c1ccc(NC(=O)c2ccc(F)cc2)cc1`, the growth was 53.1% (inactive).

Regarding `S=c1nc(-c2ccccc2)cc(-c2cc3ccccc3nc2Cl)[nH]1`, the growth is 60.1% (inactive).

Consider `Cc1ccc(C(=O)Nc2ccc(-n3c(C)nc4c(cnn4-c4ccccc4)c3=O)cc2)cc1`, for which the growth was 71.6% (inactive).

In the case of `Cc1cc(C)nc(NS(=O)(=O)c2ccc(N/C(N)=N/c3nccc(-c4cccs4)n3)cc2)n1`, the growth was 86.6% (inactive).

On to `COc1ccc(CN2[C@H](C(=O)NCc3ccc(C(=O)NO)cc3)Cc3c([nH]c4ccccc34)[C@H]2C2CC2)cc1`, for which the growth was 54.6% (inactive).

On to `O=C1Nc2ccc(Cl)cc2/C1=C/c1cccc(OCc2ccccc2)c1`, for which the growth is 29.3% (inactive).

`O=C(Cn1cc(CSc2nnc3oc4ccccc4n23)nn1)Nc1ccc(Br)cc1`: the growth is 80% (inactive).

With `CCN1CCN(c2ccc(NC(=O)Nc3ccc(-c4cc(C(=O)NC)c5ncccc5n4)cc3)cc2C(F)(F)F)CC1`, the growth was -77.9% (active).

`COc1ccc(-c2nc(S(=O)(=O)c3ccc(C)cc3)c(S(=O)(=O)CC(=O)N(C)Cc3ccccc3)o2)cc1`: the growth was 63.7% (inactive).

In the case of `COC[C@@H](CC(C)C)N=C1NC(=O)/C(=C/c2ccc3ncsc3c2)N1`, the growth is 30.9% (inactive).

On to `CC(C)Sc1nc(NC2CC2)c(C#N)c(-c2ccccc2)n1`, for which the growth was 83% (inactive).

Consider `CCOC(=O)N/C(=C1/OCCN1C)[P+](c1ccccc1)(c1ccccc1)c1ccccc1`, for which the growth was 50.5% (inactive).

Regarding `CS(=O)(=O)Nc1ccc(-c2ccc3c(c2)ncn3-c2ccc(NC(=O)Nc3ccc(Cl)c(C(F)(F)F)c3)cc2)cc1`, the growth is -57.5% (active).

On to `CN1CCc2c(sc3ncnc(N/N=C/c4cn(-c5ccccc5)nc4-c4ccc(Cl)cc4)c23)C1`, for which the growth was 55.2% (inactive).

Take `CC1(c2ccccc2)NC(=O)N(CC(=O)Nc2ccc(C(=O)/C=C/c3ccc(Br)cc3)cc2)C1=O` (centres undefined): the growth was 20.1% (inactive).

Take `O=C(CN1CCN(c2ncnc3c2cnn3-c2ccccc2)CC1)Nc1nncs1`: the growth was -36.1% (active).

For the compound `COc1ccc(C=CC(=O)c2ccc(-n3c(C)nc4c(cnn4-c4ccccc4)c3=O)cc2)cc1`, the growth is 65.1% (inactive).

Take `O=C(c1ccc(-n2c(=O)[nH]c3ccccc3c2=O)cc1)N1CCOCC1`: the growth is 103% (inactive).
